Calls of active or inactive are those of the source. Rule for the calls: active = hit-call score of the fitted dose curve at least 0.9, where 1 is the maximum; inactive = score below 0.9.
How the values were obtained:
[1] = APR_HepG2_CellLoss_24hr: Apredica 24-hour HepG2 Assay for Cell Loss (AID 2282908); conditions: high-content imaging;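 for AC50: fit in both directions so a hit may be cell loss or gain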
How it was run: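 Read-out: Hoechst 33342-stained nuclei counted by automated fluorescence imaging after formaldehyde fixation and Triton permeabilization. Ten concentrations, 0.39 to 200 uM, duplicate wells, 0.5% DMSO final. Gain or loss of signal fitted relative to DMSO baseline.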

[2] = APR_HepG2_MicrotubuleCSK_24hr: Apredica 24-hour HepG2 Assay for Microtubule CSK Stabilty (AID 2282909); conditions: HepG2 microtubule cytoskeleton imaging, actives raise or lower the signal
How it was run: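 Read-out: alpha-tubulin immunofluorescence intensity by automated high-content imaging of fixed HepG2 cells after 24 h compound treatment. Ten concentrations, 0.39 to 200 uM, in duplicate; DMSO 0.5% v/v. Taxol positive control; DMSO-normalized bidirectional curve fitting.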

[3] = APR_HepG2_MitoticArrest_24hr: Apredica 24-hour HepG2 Assay for Mitotic Arrest (AID 2282910); conditions: high-content imaging, actives raise or lower the signal
How it was run: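 HepG2, 24 hr dosing, 0.39–200 uM, 0.5% DMSO final. Formaldehyde-fixed, Triton-permeabilised, anti-phospho-histone H3 plus Hoechst. ArrayScan imaging at 20x; bidirectional fit vs DMSO baseline.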

[4] = APR_HepG2_MitoMembPot_24hr: Apredica 24-hour HepG2 Assay for Mitochondrial Membrane Potential (AID 2282911); conditions: imaging, actives raise or lower the signal
How it was run: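 Mitochondrial dye uptake (MitoTracker Red CMXRos, 250 nM, 30 min pre-fixation) in HepG2 after 24 hr compound exposure, 0.39–200 uM; ArrayScan images at 20x, activity fitted in both directions relative to DMSO.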

[5] = APR_HepG2_MitoMass_24hr: Apredica 24-hour HepG2 Assay for Mitochondrial Mass (AID 2282912); conditions: high-content imaging, actives raise or lower the signal
How it was run: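 HepG2, 24 hr dosing, 10 concentrations 0.39–200 uM in duplicate, DMSO 0.5% final. MitoTracker Red CMXRos 250 nM, 30 min pre-fix; 3.7% formaldehyde fix. Imaging-based fluorescence intensity; gain/loss fit vs DMSO baseline.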

[6] = APR_HepG2_CellCycleArrest_72hr: Apredica 72-hour HepG2 Assay for Cell Cycle Arrest (AID 2282914); conditions: high-content imaging, actives raise or lower the signal
How it was run: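 Using multiplexed high-content imaging, HepG2 nuclei stained with Hoechst 33342 (2 ug/mL) were analysed for DNA content after fixation and permeabilization. Treatment lasted 72 hr across 0.39–200 uM in duplicate with final DMSO 0.5% v/v; DMSO served as negative control.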

[7] = APR_HepG2_CellLoss_72hr: Apredica 72-hour HepG2 Assay for Cell Loss (AID 2282915); conditions: high-content imaging
How it was run: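 HepG2 cells exposed 72 h to compound at 0.39–200 uM (10 concentrations, duplicate) in 0.5% DMSO. Fixed with 3.7% formaldehyde and Hoechst 33342-stained. Imaged at 20x; nuclear count gives cell number, fitted bidirectionally versus DMSO.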

[8] = APR_HepG2_p53Act_24hr: Apredica 24-hour HepG2 Assay for p53 Activation (AID 2282913); conditions: high-content imaging, actives raise or lower the signal;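 note: p53 protein immunofluorescence averaged per cell in HepG2 with Hoechst nuclei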
How it was run: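 Following 24 hr dosing of HepG2 at 0.39–200 uM, the cells undergo formaldehyde fixation, Triton permeabilization and multiplexed antibody labeling that includes p53 (Cy5). Signal from the imaging is referenced to DMSO solvent controls.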

[9] = APR_HepG2_NuclearSize_24hr: Apredica 24-hour HepG2 Assay for Nuclear Size (AID 2282907); conditions: high-content imaging, actives raise or lower the signal
How it was run: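 Read-out: nuclear diameter from Hoechst 33342 (2 ug/mL) imaging of fixed HepG2 cells, 20x, six fields/well. Compounds ran at 0.39–200 uM for 24 hr, 0.5% DMSO final. Gain or loss was fitted bidirectionally relative to the DMSO baseline.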

Measured: AC50

O=C(N[C@@H](c1ccccc1)[C@@H]1CCCCN1)c1cccc(C(F)(F)F)c1Cl
inactive: [4] | [6]
active: [1] 21.7 µM | [2] 11.4 µM | [3] 12.6 µM | [5] 12.6 µM | [7] 15.2 µM

CC(=O)O[C@]1(C(C)=O)CC[C@H]2[C@@H]3C=C(Cl)C4=CC(=O)[C@@H]5C[C@@H]5[C@]4(C)[C@H]3CC[C@@]21C
not listed: [1] | [8] | [9]
inactive: all other assays above

CN(C)C(=O)NC1(c2ccccc2)CCN(CC[C@@]2(c3ccc(F)c(F)c3)CN(C(=O)c3ccccc3)CCO2)CC1
active: [3] 101 µM | [5] 97.8 µM | [7] 111 µM
not listed: [9]
inactive: all other assays above

Oc1ccc(O)cc1
active: [5] 51.4 µM | [8] 19 µM | [6] 100 µM | [7] 71.7 µM
inactive: [2] | [3] | [4]

NCCOCCOCCN
active: [2] 170 µM | [3] 14.3 µM | [4] 107 µM | [5] 45.3 µM | [8] 83.7 µM | [6] 18.6 µM | [7] 16.6 µM

C=CCCCCCCCCCCCC
active: [8] 99.4 µM | [7] 87.6 µM
not listed: [1] | [3]
inactive: all other assays above

CCCCCCC(C=O)=Cc1ccccc1
active: [5] 53.5 µM | [6] 57 µM | [7] 50.2 µM
inactive: [9] | [2] | [4]

CC(C)(C)c1ccccc1
not listed: [9]
inactive: all other assays above

CC1(C)C(=O)NC(=O)N1CO
active: [1] 108 µM | [7] 120 µM
not listed: [3] | [9]
inactive: all other assays above

CCN(CC)CCOc1ccc(C(=C(Cl)c2ccccc2)c2ccccc2)cc1
active: [2] 81.2 µM | [3] 10.8 µM | [4] 0.0258 µM | [5] 155 µM | [6] 26.5 µM | [7] 13.7 µM

O=C1NC(=O)C(c2ccccc2)(c2ccccc2)N1
inactive: [2] | [4] | [5] | [6] | [7]

CC(=O)S[C@H](C(=O)N[C@H]1Cc2ccccc2[C@H]2CCC[C@@H](C(=O)O)N2C1=O)C(C)C
not listed: [1] | [3] | [9]
inactive: all other assays above

Cc1cc(Cc2ccc(N)c(C)c2)ccc1N
active: [6] 103 µM | [7] 77.8 µM
not listed: [1] | [9]
inactive: all other assays above

OCC(O)CO
active: [8] 0.0391 µM
not listed: [9]
inactive: all other assays above

CCCCCCCCCCCCCCOS(=O)(=O)O
active: [1] 117 µM | [3] 109 µM | [8] 100 µM | [7] 110 µM
not listed: [9]
inactive: all other assays above

CCCC(=O)O
not listed: [1] | [8]
inactive: all other assays above

CC(N)=O
active: [7] 115 µM
not listed: [1] | [8]
inactive: all other assays above

O=C(O)c1[nH]n(-c2ccc(S(=O)(=O)O)cc2)c(=O)c1N=Nc1ccc(S(=O)(=O)O)cc1
not listed: [1] | [9]
inactive: all other assays above

COC(=O)[C@H]1[C@H]2C[C@@H]3c4[nH]c5cc(OC)ccc5c4CCN3C[C@H]2C[C@@H](OC(=O)c2cc(OC)c(OC)c(OC)c2)[C@@H]1OC
active: [2] 44.3 µM | [4] 90.2 µM | [5] 41.2 µM | [8] 40.3 µM | [7] 19.5 µM
inactive: [6]

Nc1nc(=S)c2[nH]cnc2[nH]1
active: [1] 21.4 µM | [6] 63.2 µM | [7] 17.9 µM
inactive: [2] | [3] | [4] | [5]

CC(=O)[C@@]1(O)CC[C@H]2[C@@H]3CCC4=CC(=O)CC[C@]4(C)[C@H]3CC[C@@]21C
not listed: [3] | [8] | [9]
inactive: all other assays above

CC(=O)CC(c1ccccc1)c1c(O)c2ccccc2oc1=O (centres undefined)
inactive: [2] | [4] | [5] | [6] | [7]

CCCCCCCC(=O)OC
not listed: [1]
inactive: all other assays above

COC(=O)CCCC(=O)OC
not listed: [1] | [3]
inactive: all other assays above

O=C(NS(=O)(=O)/C=C/c1cccs1)c1ccc(F)cc1Br
active: [7] 80.8 µM
inactive: [2] | [3] | [4] | [5] | [6]
